Data published in PubChem BioAssay (Tox21).
Inconclusive results are not listed. Unmarked numbers belong to inactive results. Calls come from the whole dose curve; as a rule, active = well fitted cell-killing curve with a large enough effect in the repeat runs; inconclusive = weak or mixed curves, or effect the other way; inactive = flat fitted curve, though single readings scatter.

test: qHTS RealTime-Glo MT Cell Viability Assay in HepG2 cells - 0 hour (AID 1224889); settings: RealTime-Glo luminescence; series mostly up to 76.8 µM; activity change, negative = cytotoxicity: at the top concentration; note: nearly all actives have a fitted effect of over 50% in size
How it was run: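 qHTS, HepG2, 600 cells/well, RealTime-Glo (NanoLuc + prosubstrate) added with cells; 5 h preincubation; DMSO compound addition; 37 C; luminescence at 0/8/16/24/32/40 h.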
% is set by controls: 0 for no effect and ±100 for the full control effect.

| Structure (SMILES) | activity change, negative = cytotoxicity |
| --- | --- |
| O=C(O)c1ccccc1S | 8.04% [at 35.3 µM] |
| NC(=O)CCCCC1CCSS1 (configuration not stated) | 7.41% [at 35.3 µM] |
| CCN(CC)C(=O)c1ccc(O)c(OC)c1 | 7.9% [at 35.3 µM] |
| C1C2OC2C2C1C1CC2C2OC12 (configuration not stated) | 1.6% |
| CC12CCC(CC1=O)C2(C)C (configuration not stated) | 3.05% |
| CCCc1ccccc1O | 14.2% |
| Nc1ncnc2c1ncn2Cc1c(F)cccc1Cl | 4.39% [at 35.3 µM] |
| Fc1ccccc1-c1ccccc1 | 0.559% |
| CN(C)C(=O)C(CCN1CCC(O)(c2ccc(Cl)cc2)CC1)(c1ccccc1)c1ccccc1 | 14.2% [at 35.3 µM] |
| CN1[C@@H]2CC[C@H]1CC(NC(=O)n1c(=O)[nH]c3ccccc31)C2 (some centres not stated) | 3.98% [at 35.3 µM] |
| COC(=O)[C@H]1[C@H]2C[C@@H]3c4[nH]c5cc(OC)ccc5c4CCN3C[C@H]2C[C@@H](OC(=O)COc2ccc(OC)cc2)[C@@H]1OC | -2.65% [at 35.3 µM] |
| C=C(C)[C@@H]1CCC2=CC(=O)C[C@@H](C)[C@]2(C)C1 | -14% |
| Cc1nc(-c2ccc(OCC(C)C)c(C#N)c2)sc1C(=O)O | -29.7% [at 35.3 µM] |
| [O-][N+](=Nc1ccccc1)c1ccccc1 | -3.31% |
| c1ccc(CCCc2ccccn2)cc1 | -11.3% |
| CC(C)CCOC(=O)CC(C)C | 0.731% |
| Cc1ccccc1C(=O)O | 0.595% |
| CCCCCCCCCCCCCCCCCCOCC(O)CO (configuration not stated) | 0.017% [at 35.3 µM] |
| C=C(C)C(=O)NCCC[N+](C)(C)C | 0.0968% |

| Structure (SMILES) | activity change, negative = cytotoxicity |
| --- | --- |
| CCCCc1ccc2cccc(S(=O)(=O)O)c2c1 | -0.054% |
| NC(=O)c1ncn([C@@H]2O[C@H](CO)[C@@H](O)[C@H]2O)c1O | -1.68% [at 35.3 µM] |
| C[C@H]1O[C@@H](n2cc(F)c(=O)[nH]c2=O)[C@H](O)[C@@H]1O | 0.537% [at 35.3 µM] |
| CCCCOCC(C)OCC(C)O (configuration not stated) | 10.1% |
| NC(=O)Nc1nc2ccccc2[nH]1 | 9.01% |
| CC(C)c1cccc(C(C)C)c1N | 0.701% |
| NC(N)=NS(=O)(=O)c1ccc(N)cc1 | 1.06% [at 35.3 µM] |
| CC(C)(C)CC(C)(C)N | 0.103% |
| CC/C=C\CCCCO | 6.7% |
| CCO[Si](C)(OCC)OCC | 1.27% |
| COc1cc(CCC(C)=O)ccc1O | -0.855% |
| CC1(C)SC(C)(C)SC(C)(C)S1 | -1.61% |
| Nc1nc(F)nc2c1ncn2[C@@H]1O[C@H](CO)[C@@H](O)[C@@H]1O | 8.97% [at 35.3 µM] |
| C=C(C)C(=O)NCCCN(C)C | 9.15% |
| CC1=CC(C)C(C=O)C(C)C1 (configuration not stated) | 0.564% |
| O=C(O)Cc1cc(I)c(Oc2cc(I)c(O)c(I)c2)c(I)c1 | -18.3% [at 35.3 µM] |
| CC1CCN(CCCC(=O)c2ccc(F)cc2)CC1 | 11.7% [at 35.3 µM] |
| COc1cccc(Br)c1 | 5.46% |
